Experimental data reported in PubChem BioAssay AID488864 (Broad Institute, 2010).
Measured potencies and affinities stand elsewhere. Values without a mark were called inactive.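 The calls were made as follows: active = ATP signal reduced by compound, with fitted active dose under ten times the top valid tested dose; inactive = the rest, compounds that increase ATP levels included.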

test: cellular ATP toxicity in rat beta cells – cell-based, CellTiter-Glo luminescence, INS-1E, dry powder, cytotoxicity control for beta-cell cytokine protection project, dose response (AID 488864); settings: INS-1E rat beta cells, 48 h, no cytokines; series mostly up to 26 µM; activity change, negative = ATP decrease: at the top concentration

Question: With COc1ccc(S(=O)(=O)N(C)C[C@@H]2Oc3ccc(NC(=O)Nc4cccc5ccccc45)cc3C(=O)N([C@@H](C)CO)C[C@H]2C)cc1 as the compound, how does the “activity change, negative = ATP decrease” value read?
Answer: 4.91%

Question: With C[C@@H]1CN([C@@H](C)CO)C(=O)c2cccc(NC(=O)Nc3ccccc3)c2O[C@H]1CN(C)S(=O)(=O)c1ccc(Cl)cc1 as the compound, how does the “activity change, negative = ATP decrease” value read?
Answer: 3.91%

Question: For COc1ccc(S(=O)(=O)N(C)C[C@@H]2Oc3c(NC(=O)Nc4ccc5c(c4)OCO5)cccc3C(=O)N([C@@H](C)CO)C[C@H]2C)cc1, which “activity change, negative = ATP decrease” value is on record?
Answer: 9.54%

Question: With C[C@@H]1CN([C@@H](C)CO)C(=O)c2cccc(NC(=O)Nc3cccc4ccccc34)c2O[C@H]1CN(C)S(=O)(=O)c1ccccc1 as the compound, how does the “activity change, negative = ATP decrease” value read?
Answer: 6.66%

Question: For COc1ccc(S(=O)(=O)N(C)C[C@@H]2Oc3c(NC(=O)Nc4cccc5ccccc45)cccc3C(=O)N([C@@H](C)CO)C[C@H]2C)cc1C, which “activity change, negative = ATP decrease” value is on record?
Answer: 12%

Question: With COc1ccc(S(=O)(=O)N(C)C[C@@H]2Oc3c(NC(=O)C4CC4)cccc3C(=O)N([C@@H](C)CO)C[C@H]2C)cc1 as the compound, how does the “activity change, negative = ATP decrease” value read?
Answer: 1.69% [at 23.5 µM]

Question: With CNC[C@@H]1Oc2c(NC(=O)Nc3cccc4ccccc34)cccc2C(=O)N([C@@H](C)CO)C[C@H]1C as the compound, how does the “activity change, negative = ATP decrease” value read?
Answer: -0.69%

Question: Which “activity change, negative = ATP decrease” value does the source give for COc1ccc(S(=O)(=O)N(C)C[C@@H]2Oc3c(NC(=O)NC4CCCCC4)cccc3C(=O)N([C@@H](C)CO)C[C@H]2C)cc1 here?
Answer: 6.92%

Question: With COc1ccc(S(=O)(=O)N(C)C[C@@H]2Oc3c(NC(=O)Nc4ccccc4)cccc3C(=O)N([C@H](C)CO)C[C@H]2C)cc1 as the compound, how does the “activity change, negative = ATP decrease” value read?
Answer: 1.41%

Question: For COc1ccc(S(=O)(=O)N(C)C[C@@H]2Oc3c(NS(=O)(=O)c4ccccc4)cccc3C(=O)N([C@@H](C)CO)C[C@H]2C)cc1, which “activity change, negative = ATP decrease” value is on record?
Answer: 5.7%

Question: With C[C@@H]1CN([C@@H](C)CO)C(=O)c2cccc(NC(=O)Nc3cccc4ccccc34)c2O[C@H]1CN(C)S(=O)(=O)c1ccc2c(c1)OCO2 as the compound, how does the “activity change, negative = ATP decrease” value read?
Answer: -1.3%

Question: With COc1ccc(S(=O)(=O)N(C)C[C@H]2Oc3c(NC(=O)Nc4cccc5ccccc45)cccc3C(=O)N([C@H](C)CO)C[C@H]2C)cc1 as the compound, how does the “activity change, negative = ATP decrease” value read?
Answer: 5.53%

Question: For COc1ccc(S(=O)(=O)N(C)C[C@@H]2Oc3c(NC(=O)Nc4ccc(F)cc4)cccc3C(=O)N([C@@H](C)CO)C[C@H]2C)cc1, which “activity change, negative = ATP decrease” value is on record?
Answer: 5.46% [at 23.5 µM]

Question: For COc1ccc(S(=O)(=O)N(C)C[C@@H]2Oc3c(NS(=O)(=O)c4ccc(Cl)cc4)cccc3C(=O)N([C@@H](C)CO)C[C@H]2C)cc1, which “activity change, negative = ATP decrease” value is on record?
Answer: 2.03%

Question: For N#Cc1ccc2cc(Br)c(C(F)(F)P(=O)(O)O)cc2c1, which “activity change, negative = ATP decrease” value is on record?
Answer: -3.66%

Question: For C[C@@H]1CN([C@@H](C)CO)C(=O)c2cccc(NC(=O)Nc3ccc(F)cc3)c2O[C@H]1CN(C)S(=O)(=O)c1ccc(F)cc1, which “activity change, negative = ATP decrease” value is on record?
Answer: 5.77%

Question: With C[C@@H]1CN([C@@H](C)CO)C(=O)c2cccc(NC(=O)Nc3cccc4ccccc34)c2O[C@H]1CN(C)S(=O)(=O)c1ccc2c(c1)OCCCO2 as the compound, how does the “activity change, negative = ATP decrease” value read?
Answer: 7.84%

Question: For COc1ccc(S(=O)(=O)N(C)C[C@@H]2Oc3c(NS(=O)(=O)c4cn(C)cn4)cccc3C(=O)N([C@@H](C)CO)C[C@H]2C)cc1, which “activity change, negative = ATP decrease” value is on record?
Answer: -1.6%

Question: With COc1ccc(S(=O)(=O)N(C)C[C@H]2Oc3c(NC(=O)Nc4cccc5ccccc45)cccc3C(=O)N([C@H](C)CO)C[C@@H]2C)cc1 as the compound, how does the “activity change, negative = ATP decrease” value read?
Answer: 2.53%

Question: Which “activity change, negative = ATP decrease” value does the source give for C[C@@H]1CN([C@@H](C)CO)C(=O)c2cccc(NC(=O)Nc3cccc4ccccc34)c2O[C@H]1CN(C)S(=O)(=O)c1ccc2c(c1)oc(=O)n2C here?
Answer: 2.94%

Question: With C[C@@H]1CN([C@@H](C)CO)C(=O)c2cccc(NC(=O)Nc3cccc4ccccc34)c2O[C@H]1CN(C)S(=O)(=O)c1cccc(F)c1 as the compound, how does the “activity change, negative = ATP decrease” value read?
Answer: 5%

Question: With Cc1ccc(S(=O)(=O)N(C)C[C@@H]2Oc3c(NC(=O)Nc4ccccc4)cccc3C(=O)N([C@@H](C)CO)C[C@H]2C)cc1 as the compound, how does the “activity change, negative = ATP decrease” value read?
Answer: 8.13%

Question: For COc1ccc(S(=O)(=O)N(C)C[C@@H]2Oc3c(NC(=O)Nc4cccc5ccccc45)cccc3C(=O)N([C@@H](C)CO)C[C@H]2C)cc1F, which “activity change, negative = ATP decrease” value is on record?
Answer: 12%

Question: Which “activity change, negative = ATP decrease” value does the source give for C[C@@H]1CN([C@@H](C)CO)C(=O)c2cccc(NC(=O)Nc3cccc4ccccc34)c2O[C@H]1CN(C)C(=O)NC1CCCCC1 here?
Answer: -14.9%

Question: Which “activity change, negative = ATP decrease” value does the source give for COc1ccc(S(=O)(=O)N(C)C[C@@H]2Oc3c(NC(=O)NC(C)C)cccc3C(=O)N([C@@H](C)CO)C[C@H]2C)cc1 here?
Answer: 1.96%

Question: For COc1ccc(S(=O)(=O)N(C)C[C@@H]2Oc3c(NC(=O)Nc4cccc5ccccc45)cccc3C(=O)N(C(C)C)C[C@H]2C)cc1, which “activity change, negative = ATP decrease” value is on record?
Answer: 0.128%

Question: With COc1ccc(S(=O)(=O)N(C)C[C@@H]2Oc3c(NC(=O)c4cc(C)nn4C)cccc3C(=O)N([C@@H](C)CO)C[C@H]2C)cc1 as the compound, how does the “activity change, negative = ATP decrease” value read?
Answer: 4.75%

Question: Which “activity change, negative = ATP decrease” value does the source give for C[C@@H]1CN([C@@H](C)CO)C(=O)c2cccc(NC(=O)Nc3cccc4ccccc34)c2O[C@H]1CN(C)C(=O)Nc1ccc2c(c1)OCO2 here?
Answer: -3.25%

Question: For C[C@@H]1CN([C@@H](C)CO)C(=O)c2cccc(NC(=O)Nc3cccc4ccccc34)c2O[C@H]1CN(C)S(C)(=O)=O, which “activity change, negative = ATP decrease” value is on record?
Answer: 1.3%
